# Screens deposited in PubChem BioAssay by National Center for Advancing Translational Sciences (NCATS).
# Sampled rows, rich in hits. Any-hit rate of the full collection: about 8.9%.
# DRD3 antagonist: qHTS of D3 Dopamine Receptor Antagonist: qHTS; D3R cells, DiscoveRx beta-arrestin luminescence, antagonist mode; active compounds read low; max response, negative = inhibition, %; actives 2.5% (n = 360,000); AID 652054, 2013; in the data active means max response below about -50%; inconclusive means no clear call, values can overlap the other calls; further: on the % scale 0 is the no-effect control and ±100 the full control effect
# Target sequence (P35462 whole entry, looked up): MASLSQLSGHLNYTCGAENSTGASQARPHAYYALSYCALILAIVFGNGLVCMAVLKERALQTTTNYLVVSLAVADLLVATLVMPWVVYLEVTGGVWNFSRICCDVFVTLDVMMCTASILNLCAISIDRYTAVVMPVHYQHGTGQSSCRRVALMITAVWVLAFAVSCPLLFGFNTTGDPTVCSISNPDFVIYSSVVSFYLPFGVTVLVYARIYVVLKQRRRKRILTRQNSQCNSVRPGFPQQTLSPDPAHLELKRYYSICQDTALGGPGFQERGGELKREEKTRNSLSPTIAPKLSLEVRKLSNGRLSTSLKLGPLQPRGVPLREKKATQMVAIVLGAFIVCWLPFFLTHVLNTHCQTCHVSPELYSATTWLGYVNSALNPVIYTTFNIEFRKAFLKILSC
#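 Cells plated overnight at 1500 cells/well, then exposed to library compounds with dopamine controls for 90 minutes at 37 degrees C. DiscoveRx reagent added for 30–60 minutes at room temperature; luminescence read, quantitative HTS format.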
# D3 ag: qHTS of D3 Dopamine Receptor Agonist: qHTS. D(3) dopamine receptor (Homo sapiens), P35462. D3R DiscoveRx beta-arrestin cells, luminescence, 90 min. max activation, %. actives 0.58% (n = 410,000); in the data active means max activation above about 30%; further: 0% is about no effect
#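 Agonist-mode cell screen: cells plated at 1500/well and incubated overnight at 37 °C, then exposed to library compounds for 90 min at 37 °C. Detection reagent was added for 30–60 min at room temperature, and luminescence was read.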
# MCF10A rerep: A quantitative high throughput screen for small molecules that induce DNA re-replication in MCF 10a normal breast cells; MCF 10A DNA re-replication, Hoechst nuclear intensity, 48 h; Potency, µM (titrated, usually from 46.1 µM), without a hit: at the highest dose activity, positive = re-replication, hits mostly activators; AID 624296, 2012; actives 2.9% (n = 350,000); further: potency means the concentration at half of the fitted maximal effect; % of control where 0% means no effect; nearly all actives have a fitted effect of over 50% in size
# KB-V1 cytotox: qHTS assay for MDR1-selective chemotherapeutics: Primary screen using the drug-selected MDR subline cells KB-V1 | KB-V1 MDR cells viability, CellTiter-Glo, 72 h | Potency, µM (titrated, usually from 46.1 µM), actives largely listed as cytotoxic | actives 3.4% (n = 400,000); further: potency means the concentration at half of the fitted maximal effect; on the % scale 0 is the no-effect control and ±100 the full control effect; nearly all actives have a fitted effect of over 60% in size
#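 qHTS viability screen in drug-selected KB-V1 MDR cells: 72 h compound treatment at 37 degrees C, ATP luminescence end point.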
# SW480 rerep: A quantitative high throughput screen for small molecules that induce DNA re-replication in SW480 colon adenocarcinoma cells; SW480 DNA re-replication, Hoechst DNA content imaging, 48 h; Potency, µM (top dose mostly 46.1 µM), inactives show top-dose re-replication activation, hits mostly activators; AID 624297, 2012; actives 1.8% (n = 340,000); further: potency means the concentration at half of the fitted maximal effect; % of control where 0% means no effect; nearly all actives have a fitted effect of over 55% in size
#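 First, 250 cells per well were seeded. Next, compound or vehicle (23 nL) was pinned in, plates sat 48 hr at 37 C. Finally Hoechst was added for 40 min before fluorescence scanning.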
# KB-3-1 cytotox: qHTS assay for MDR1-selective chemotherapeutics: Primary screen using the parental adenocarcinoma cell KB-3-1; KB-3-1 viability, CellTiter-Glo ATP luminescence, 72 h; Potency, µM (top dose mostly 46.1 µM), most hits filed as cytotoxic; actives 1.4% (n = 400,000); further: potency means the concentration at half of the fitted maximal effect; on the % scale 0 is the no-effect control and ±100 the full control effect; nearly all actives have a fitted effect of over 60% in size
#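 72 h, 37 °C compound treatment of KB-3-1 parental cells; CellTiter-Glo added, 10 min, luminescence read. Data corrected against DMSO-only plates and normalized before curve fitting.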
# * = called active by the depositor; i = inactive; ? = inconclusive; nt = no result shown; [ ] = another dose, or the depositor's remark. Unless noted, the call rests on the fitted dose curve; in most records, active means well fitted curve in the direction sought with a large enough effect; inconclusive means small, poorly fitted or top-dose-only effect, or another doubt; inactive means no such curve, though single readings can be large; an effect the other way counts as inactive or inconclusive.
SMILES,DRD3 antagonist,D3 ag,MCF10A rerep,KB-V1 cytotox,SW480 rerep,KB-3-1 cytotox
Cc1ccc(Cl)cc1NS(=O)(=O)c1ccc2c(c1)NC(=O)CCS2,nt,4,nt,?,nt,?
Cc1ccc(/C=C/C(=O)Nc2sc3c(c2C#N)CCCC3)o1,-16,-2,?,i,1.2µM*,i
O=C(CN1CCCCC1)NC(=O)NC1CCCC1,1,-4,4%,i,-3%,i
COc1ccc(Cl)cc1NC(=O)N1CCN(Cc2cc(=O)n3nc(-c4ccccc4)sc3n2)CC1,nt,7,nt,i,nt,i
Cc1ccc(Cn2ccn(Cc3ccc(C)cc3)c(=O)c2=O)cc1,nt,5,nt,nt,nt,nt
CCOc1ccccc1NC(=O)CCS(=O)(=O)c1ccc2c(c1)oc(=O)n2C,nt,-8,nt,i,nt,i
CCCCn1c(-c2ccc(F)c(F)c2)nc2cc3[nH]c(=O)c(C(C)C)nc3cc21,7,12,23µM*,i,0%,i
CCc1nnc(NS(=O)(=O)c2ccc(NC(=S)NC(=O)/C=C/c3ccc(C(C)C)cc3)cc2)s1,-129*,-6,0%,i,-9%,i
COC(=O)c1ccc(NC(=S)NC2CCc3ccccc32)cc1 (configuration not stated),7,1,?,?,?,i
Cc1ccc(OCC(=O)N(Cc2ccco2)Cc2ccco2)cc1C,nt,4,nt,nt,nt,nt
COc1ccc2nc3n(c(=O)c2c1)-c1ccc(Cl)cc1C(=O)NC3Cc1ccc(O)cc1 (configuration not stated),4,44*,-1%,?,-9%,i
Cc1ccc(C2(C)NC(=O)N(CC(=O)NCCN3C(=O)S/C(=C\c4cccnc4)C3=O)C2=O)cc1 (configuration not stated),21,-9,40%,i,5.8µM*,i
CC1(C(=O)Nc2ccc(Cl)c(Cl)c2)CCN1C(=O)CC(c1ccccc1)c1ccccc1 (configuration not stated),-19,-8,nt,i,nt,i
CC(=O)c1ccc(OC2(C)CCN(Cc3csc4ccccc34)C2)cc1 (configuration not stated),-53*,-10,nt,i,nt,i
Cc1nn(CCCC(=O)NCc2ccc(F)cc2)c(=O)c2c1sc1ccccc12,nt,-3,nt,i,nt,i
CN(CC(=O)Nc1ccc(OC(F)(F)F)cc1)C(=O)/C=C/c1cc2c(cc1[N+](=O)[O-])OCO2,-95*,-30,8%,i,-7%,i
CN(C)CCC(=O)c1cccc(Br)c1,-20,-8,18µM*,i,?,i
CCS(=O)(=O)CCSc1nc(C)cc(C)c1C#N,-13,9,6%,i,0%,i
COc1cc(/C=C/C(=O)c2cccc([N+](=O)[O-])c2)cc(OC)c1OC,-20,-5,?,?,?,?
COc1cccc(C2CC(=O)Nc3c2c(=O)nc2c(C)cccn32)c1 (configuration not stated),nt,7,nt,i,nt,i
CN(c1cccc(Cl)c1)S(=O)(=O)c1cccc(C(=O)Nc2nc3ccccc3[nH]2)c1,43,5,8.2µM*,?,?,15µM*
Cc1ccc(C(=O)N/N=C(\CC(C)C)c2ccccc2)cc1,-18,-10,16%,?,23µM*,i
COc1cc(CNC(=O)c2ccc3nc(Cc4ccccc4)oc3c2)cc(OC)c1OC,nt,6,nt,i,nt,26µM*
O=C(NCCCc1ccccc1)c1nn(-c2ccccc2F)nc1CO,nt,-7,nt,nt,nt,nt
COc1ccc(C(C#N)=C2C=CC(=NO)C=C2)cc1,-24,-6,23µM*,?,?,?
